High-throughput results from PubChem BioAssay.
ELG1 DNA repair = blocks ELG1-dependent DNA repair in HEK293T cells; HEK293T ELG1-luciferase reporter, luminescence, 16 h; DNA damage induced by 5-fluorouridine; Potency, µM (top dose mostly 46.1 µM), actives largely listed as inhibitors; 330,000 tested, 2.3% active; further: nearly all actives have a fitted effect of over 55% in size
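Cells (2,000 per well) received 5-fluorouridine plus test compound or DMSO and were incubated 16 hr at 37 °C, 5% CO2. Luciferase activity was read by luminescence 30 min after ONE-Glo addition; signal suppression marked inhibition of damage-induced ELG1 function.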
Gal4-VP16 FLuc = Gal4-VP16 reporter inhibition counter-screen. Drosophila S2 Gal4-VP16 UAS-luciferase, luminescence, 20 h. Potency, µM (series often up to 53.6 µM), usual class: inhibitors. 310,000 tested, 3.5% active. AID 2546;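 further: Gal4-VP16 expression switched on by copper sulfate through the metallothionein promoter; nearly all actives have a fitted effect of over 50% in size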
RORgamma inh = blocks mouse ROR gamma transcriptional activity | P51450 | Drosophila S2 Gal4-RORgamma UAS-luciferase reporter, 20 h | Potency, µM (top dose mostly 53.6 µM), actives largely listed as inhibitors | 310,000 tested, 5.4% active; further: nearly all actives have a fitted effect of over 60% in size
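Drosophila Schneider cells stably carrying a metallothionein-driven Gal4 DBD–ROR gamma fusion and a UAS-Photinus luciferase reporter were exposed to compound for 1 hr, then induced with copper sulfate (700 uM final) for 20 hr at ambient temperature before luminescence reading.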
TSHR antag = human thyrotropin receptor antagonism. P16473. TSHR-expressing cells, TSH-stimulated cAMP HTRF, 2 h; hits give low values. activity change, negative = inhibition, % at 11.5 µM. 330,000 tested, 0.2% active. AID 504810;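 active means activity change below a set negative limit, meaning inhibition stronger than a set level, cut at about -70% in these data; inconclusive means activity change between two set negative limits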
Target sequence (P16473 whole entry, looked up): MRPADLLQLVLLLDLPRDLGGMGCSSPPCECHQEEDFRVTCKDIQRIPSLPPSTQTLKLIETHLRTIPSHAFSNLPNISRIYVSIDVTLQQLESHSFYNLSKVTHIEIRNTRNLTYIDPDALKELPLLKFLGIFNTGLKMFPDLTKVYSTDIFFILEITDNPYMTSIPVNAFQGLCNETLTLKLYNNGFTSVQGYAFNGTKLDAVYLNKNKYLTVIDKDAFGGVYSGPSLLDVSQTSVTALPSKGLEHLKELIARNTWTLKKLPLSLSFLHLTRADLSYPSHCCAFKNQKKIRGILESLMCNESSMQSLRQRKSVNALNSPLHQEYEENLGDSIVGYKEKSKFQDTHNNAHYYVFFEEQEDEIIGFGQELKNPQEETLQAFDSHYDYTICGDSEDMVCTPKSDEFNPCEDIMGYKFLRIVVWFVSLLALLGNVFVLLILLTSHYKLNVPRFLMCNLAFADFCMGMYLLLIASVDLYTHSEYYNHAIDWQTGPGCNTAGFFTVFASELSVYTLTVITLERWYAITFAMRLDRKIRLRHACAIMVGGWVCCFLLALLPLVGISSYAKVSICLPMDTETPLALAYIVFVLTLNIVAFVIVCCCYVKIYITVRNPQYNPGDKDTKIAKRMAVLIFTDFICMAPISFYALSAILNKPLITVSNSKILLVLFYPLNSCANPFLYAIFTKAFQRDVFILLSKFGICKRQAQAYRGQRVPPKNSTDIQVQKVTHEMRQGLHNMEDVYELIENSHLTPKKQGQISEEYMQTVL
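Inhibition of cAMP made by TSHR-expressing cells under TSH stimulation (4nM final, EC80; 2 h, 37 deg C) is quantified with a one-step lysis HTRF kit, anti-cAMP cryptate versus cAMP-d2.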
B2AR arrestin = recruits beta-arrestin to the human beta2-adrenergic receptor. P07550. beta-arrestin recruitment to beta2AR, cell-based reporter. Potency, µM (series often up to 46.1 µM), most hits filed as activators. 330,000 tested, 0.02% active; further: nearly all actives have a fitted effect of over 65% in size
Hits are given with their value; 0 = inactive; ? = inconclusive; - = not tested or not shown; ! = not active in a repeat; [ ] = another dose, or the depositor's remark. An excerpt weighted towards active compounds, which were near 7.5% of everything screened. Unless noted, the call rests on the fitted dose curve; in most records, active means well fitted curve in the direction sought with a large enough effect; inconclusive means small, poorly fitted or top-dose-only effect, or another doubt; inactive means no such curve, though single readings can be large; an effect the other way counts as inactive or inconclusive.

SMILES	ELG1 DNA repair	Gal4-VP16 FLuc	RORgamma inh	TSHR antag	B2AR arrestin
COc1cc(C(=O)NNc2nc3cc4c(cc3s2)OCO4)cc(OC)c1OC	0	13µM	?	0	0
COc1ccc2c3c(c(=O)oc2c1)C1O[C@](CCCCN2C(=O)c4ccccc4C2=O)(Cc2cc(OC)c(OC)cc21)O3	-	0[10 µM]	0[10 µM]	-	0[9.22 µM]
COc1cc(OC)cc(C(=O)N[C@H](C(=O)NCCc2c[nH]c3ccccc23)C(C)C)c1	0	?	0	0	0
COC(=O)C1=C(C)N(Cc2ccccc2)[C@]23O[C@](C(=O)OC)(C(=O)N2C1c1ccccc1)C1C(=O)N(C)C(=O)C13 (stereo not given in full)	-	0[10 µM]	0[10 µM]	-	-
CC(=O)N[C@H]1C(O[C@@H]2O[C@H](C[C@@H](O)[C@H]3O[C@@H](N4CCC(=O)NC4=O)[C@H](O)[C@@H]3O)[C@H](O)[C@H](O)[C@H]2NC(=O)/C=C/CCCCCCCCCCC(C)C)OC(CO)[C@@H](O)[C@@H]1O (stereo not given in full)	-	0	?	-	-
O=C(O)c1ccc(NC(=S)NC(=O)c2cccc(COc3ccccc3)c2)cc1	0	0	0	0	0
Nc1nnc(SCC(=O)c2ccccc2)s1	?	0	0	0	0
CCOC(=O)C1=C(C)C/C(=N\NC(=O)c2ccccc2O)CC1	?	10µM	5.01µM	0	0
COc1ccc(/C=N/NC(=S)Nc2ccccc2)cc1COc1ccc(Br)cc1	0	2.24µM	0.316µM	0	0
CCOC(=O)C1CCN(C(=S)NC(=O)c2cccs2)CC1	0	4.5µM	5.6µM	0	0
CCOC(=O)OCC1OC(c2ccc(C(C)=O)cc2)C=CC1Oc1ccc(-c2ccccc2)cc1 (stereo not given)	-	0[10 µM]	0[10 µM]	-	-
CCC(=O)c1ccc(OCC(=O)OCC(=O)NCC2CCCCC2)cc1	0	-	-	0	0
COc1ccc(NS(=O)(=O)c2cccc(C(=O)NCCCn3ccnc3)c2)cc1	0	-	-	0	0
CCCn1c(N)c(N(CCOC)C(=O)c2cc3ccccc3cc2OC)c(=O)[nH]c1=O	0	-	-	0	0
COc1ccc(NC(=O)c2cncc(Br)c2)cc1S(=O)(=O)N1CCCCC1	15µM	0	?	0	0
CCSc1nnc(NC(=O)c2cccc3ccccc23)s1	0	0	?	0	0
COc1ccc(OC)c(NC(=O)c2ccc3nc(-c4ccccc4)c(-c4ccccc4)nc3c2)c1	23.1µM	0	0	0	0
Cc1ccc(NC(=O)c2cnccn2)cc1	?	0[10 µM]	0	0	0
CN(C)S(=O)(=O)n1cc(/C=C(\NC(=O)c2ccccc2F)C(=O)N2CCCC2)c2ccccc21	0	0	0	0	0
Cc1nc(NC(=O)CSc2nccn2C)sc1C(=O)N(C)C	?	0	0	0	0
COc1cc(C(=O)O[C@@H]2CC3CC[C@]2(C)C3(C)C)ccc1O	-	0	0	-	-
COCCNC(=S)N1CCN(c2nc(-c3ccccc3)cs2)CC1	0	0	0	0	0
COc1ccc(S(=O)(=O)N2CCC(CN3C(=O)c4cccc5cccc(c45)C3=O)CC2)cc1	10.3µM	0	0	0	0
CC(=O)Cn1ncc(Br)c(Br)c1=O	?	0[10 µM]	11.2µM	0	0
O=C(CCc1ccccc1)Nc1ccc2c(c1)OCCO2	?	0	0	0	0
SMILES	ELG1 DNA repair	Gal4-VP16 FLuc	RORgamma inh	TSHR antag	B2AR arrestin
C=CC[C@@H]1C=C[C@H](O/N=C(\C)CCN2CCc3nc(-c4ccccc4)c(-c4ccccc4)cc3C2)[C@H](CO)O1	-	0[10 µM]	0[10 µM]	-	-
COc1ccc(-n2c(SCC(=O)Nc3nccs3)nnc2-c2ccoc2C)cc1	20.6µM	0	0	0	0
COCCn1c(=O)[nH]c2cc(C(=O)NCCN3CCN(c4cccc(Cl)c4)CC3)ccc2c1=O	20.6µM	0	0	0	0
COc1cccc(-n2nnnc2SCC(=O)Nc2ccccc2OC)c1	0	0	0	0	0
COc1cc(OC)cc(C(=O)Nc2ncn[nH]2)c1	0	-	-	0	0
CC(C)(C)NC[C@H](O)COc1cccc2c1CCC(=O)N2	-	0	0[2.98 µM]	-	-
O=C(NC(=S)NC1CCCCCC1)c1cncc(Br)c1	?	6.31µM	3.55µM	0	0
CC(C)C[C@@H](CC(=O)N[C@H](CC(=O)N[C@@H]1CCNC[C@H]1C(=O)N[C@H](CC(=O)N[C@@H](CCC(=O)O)CC(=O)O)Cc1c[nH]c2ccccc12)C(C)C)NC(=O)[C@@H]1CCCC[C@H]1N	-	0	0	-	-
Cc1ccc(NC(=S)N2CCC(c3ccc(C)cc3)C2)cc1 (stereo not given)	?	20µM	10µM	0	0
Cc1ccc2c(Br)cc(Br)c(O)c2n1	-	0.708µM	0.251µM	-	-
N#C/C(=C\c1ccccc1[N+](=O)[O-])C(=O)NCc1ccccc1	1.83µM	?	?	0	0
CCS(=O)(=O)Nc1ccc(C2=NN(C(=O)c3ccco3)C(c3ccc(C)cc3)C2)cc1 (stereo not given)	?	18µM	0	0	0
S=c1[nH]ccn1-c1c(Cl)cccc1Cl	0	0	0	0	0
Cc1c(CCC(=O)O)c(=O)oc2cc3occ(-c4ccc(F)cc4)c3cc12	0	?	2.8µM	0	0
Cc1ccc(/C=C/c2ccc3cccc(O)c3n2)s1	?	?	14µM	0	0
CCCCC[C@]12Cc3cc(OC)c(OC)cc3C(O1)c1c(cc(C)n(-c3ccccc3)c1=O)O2	-	0[10 µM]	0[10 µM]	-	0[9.22 µM]
Cc1ccc2c(Cl)c(C(=O)NC3CC3)sc2c1	?	0	0	0	0
COc1ccc2nc(NNC(=O)COc3ccccc3)sc2c1	?	0	7.08µM	0	0
CC(=O)Oc1ccccc1/C=C/c1nc2ccccc2c(=O)o1	0	10µM	8.91µM	0	0
COCC(=O)N1CCC[C@@]2(CCN(c3ccncc3)C2)C1	-	0	0	-	-
O=C(CSc1nccn1-c1ncc(C(F)(F)F)cc1Cl)c1ccc(Cl)cc1	?	?	16µM	0	0
C=CCC1C=CC(Oc2ccc(F)cc2C)C(CO)O1 (stereo not given)	-	0[10 µM]	0[10 µM]	-	-
COc1cc(NC(=O)C2=C(N3CCOCC3)/C(=C\c3ccc(Br)cc3)CC2)cc(OC)c1OC	18µM	0	?	0	0
Cc1cc(C)c(NC(=O)CS(=O)CC(=O)NCCN2CCCCCC2)c(C)c1 (stereo not given)	0	0	0	0	0
CC1=C(C)CC(c2ccccc2)C(C(=O)c2ccccc2O)C1 (stereo not given)	-	0[10 µM]	0[10 µM]	-	-
SMILES	ELG1 DNA repair	Gal4-VP16 FLuc	RORgamma inh	TSHR antag	B2AR arrestin
CCOC(=O)N1CCN(C(=O)c2cn(CC(C)C)c(=O)c3c2c2ccccc2n3C)CC1	18.4µM	0	0	0	0
COc1ccc(OCC(=O)NC(=S)Nc2ccc(N3CCOCC3)c(Cl)c2)cc1	0	0	0	0	0
CC(=O)c1c(C)[nH]c(C(=O)OCC(=O)Nc2cc(C)on2)c1C	0	0	0	0	0
Cc1ccc(NC(=S)N=Nc2c(O)[nH]c3ccccc23)cc1	0	1.3µM	0.32µM	0	0
O=C(NCc1ccco1)c1cnn2c(C(F)(F)F)cc(-c3ccccc3)nc12	?	11.2µM	15.8µM	0	0
COc1ccc(OC)c(-c2cc(C(=O)NCc3cccs3)no2)c1	?	0	0	0	0
N#Cc1ccc(C(=O)Nc2ccn(-c3ccccc3)n2)cc1	23.1µM	0	0	0	0
S=c1[nH]nc(C2CCCCC2)n1/N=C/c1cccc(Br)c1	0	0	2µM	0	0
O=C(c1cnccn1)N1CCC2(CC1)CN(c1cccc(-c3ccccc3)c1)C2	-	5µM	0	-	-
CN(Cc1ccccc1)C(=O)CCC1CCN(S(C)(=O)=O)CC1	0	0	0	0	0
